GALR2 antag: GALR2 antagonists in receptor-expressing cells, primary screen; antagonist mode; 140,000 tested, 0.39% active; inhibition, % at 4 µM; AID 828, 2007; in the data active means inhibition above about 27%;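 further: cells stimulated with galanin 1-16 at roughly its EC80; 0% = agonist challenge control and 100% = basal control without agonist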
Target sequence (O43603 whole entry, looked up): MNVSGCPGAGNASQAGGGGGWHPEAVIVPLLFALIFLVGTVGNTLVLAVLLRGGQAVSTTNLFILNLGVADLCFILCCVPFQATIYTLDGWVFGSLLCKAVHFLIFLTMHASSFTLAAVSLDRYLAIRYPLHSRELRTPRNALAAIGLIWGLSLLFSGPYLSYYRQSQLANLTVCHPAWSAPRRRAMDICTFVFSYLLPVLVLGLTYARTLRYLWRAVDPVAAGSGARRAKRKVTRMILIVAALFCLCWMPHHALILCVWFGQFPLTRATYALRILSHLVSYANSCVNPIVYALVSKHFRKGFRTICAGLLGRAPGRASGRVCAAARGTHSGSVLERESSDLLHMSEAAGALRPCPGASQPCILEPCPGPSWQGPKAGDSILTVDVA
S1P4 ag: S1P4 receptor agonists, primary screen, cell-based. Sphingosine 1-phosphate receptor 4 (Homo sapiens), O95977. S1P4-expressing cell line, agonist reporter assay. activation, % at 4.98 µM. 220,000 tested, 0.35% active; in the data active means activation above about 11%;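 further: 0% = DMSO vehicle and 100% = reference agonist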
GALR2 agonist: GALR2 receptor agonists, primary screen, cell-based; Galanin receptor type 2 (Homo sapiens), O43603; GALR2-expressing cells, agonist activation read-out; activation, % (test concentration not listed); 140,000 tested, 0.48% active; AID 803, 2007; in the data active means activation above about 5%, passing the limit was not always enough;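 further: 0% = vehicle buffer wells and 100% = reference agonist at full effect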
S1P3 antag: S1P3 receptor antagonists, primary screen, cell-based | Sphingosine 1-phosphate receptor 3 (Homo sapiens), Q99500 | CHO S1P3 NFAT-BLA reporter, FRET fluorescence, antagonist mode | inhibition, % at 4.98 µM | 170,000 tested, 0.27% active | AID 485, 2006;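 active means inhibition above the plate cutoff, the mean inhibition of test wells on that plate plus 3 SD, cut at about 28% in these data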;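 further: cells challenged with S1P at its EC80 of 0.8 µM; blue over green emission ratio from cleaved BLA substrate after 4 h stimulation; 0% = S1P-stimulated wells and 100% = unstimulated DMSO-only wells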
S1P4 antagonist: S1P4 receptor antagonists, primary screen, cell-based | AID 1510, 2009 | 220,000 tested, 0.26% active | inhibition, % at 4.98 µM | S1P4-expressing cells, antagonist mode, reporter read-out; in the data active means inhibition above about 29%;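 further: 0% = wells stimulated with agonist and 100% = vehicle wells without agonist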
GALR2 agon conf: GALR2 agonists, retest of hits, confirmation, cell-based | shares compounds with GALR2 agonist | GALR2-expressing cells, agonist activation | activation, % at 5.6 µM | 460 tested, 10% active | AID 864, 2007; in the data active means activation above about 8.4%;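 further: 0% = buffer-only vehicle wells and 100% = full reference agonist response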
BLA activ ctr: activators of NFAT-driven beta-lactamase reporter, confirmation, counter-screen for GALR2 agonist project, CHO NFAT-bla cells, FRET readout. shares compounds with GALR2 agonist. beta-lactamase FRET activation. activation, % at 5.6 µM. 460 tested, 10% active. AID 865, 2007;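 active means activation above the screen-wide mean activation plus 3 SD, cut at about 8% in these data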;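 further: 0% = DMSO with PBS wells and 100% = thapsigargin positive control wells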
The depositor's hits bear a star; / = no result shown. The list is not random: actives were taken first. Their share in the collection is about 1.3%.

SMILES	GALR2 antag	S1P4 ag	GALR2 agonist	S1P3 antag	S1P4 antagonist	GALR2 agon conf	BLA activ ctr
Cc1cnc(C(=O)Nc2nnc(SCc3c(Cl)cccc3Cl)s2)cn1	6	1	-1	-10	-2	/	/
CC1CCCCN1C(=O)Cn1cnc2c1c(=O)n(C)c(=O)n2C (stereo not drawn)	/	-1	/	-23	7	/	/
CC12CN3CCN(CC(C3)/C1=N/N=C/c1cccc([N+](=O)[O-])c1)C2	/	1	/	-2	-2	/	/
Cc1ccc(OCc2nc(-c3ccccn3)n[nH]2)cc1	-2	2	73*	/	-26	-1	-2
O=C(COc1ccc(Cl)cc1)NNC(=O)C(=O)N1CCCCC1	0	-2	29*	/	-6	0	0
COc1ccccc1-n1c(SCC(=O)N2CCCC2)nnc1-c1ccccc1	/	0	/	5	-5	/	/
CC(C)NC(=O)c1ccccc1NC(=O)/C=C/c1cccc([N+](=O)[O-])c1	3	0	25*	-3	-9	11*	22*
Cn1nnnc1SCC(=O)N1c2ccccc2Sc2ccccc21	-5	1	-1	8	-12	/	/
COc1ccc(F)cc1C(=O)C1CCCN(C(=O)C2=C(C)OCCO2)C1 (stereo not drawn)	/	1	/	1	-4	/	/
CN(C)C(=O)NC(Nc1ccc(Cl)cc1Cl)C(Cl)(Cl)Cl (stereo not drawn)	-5	0	0	/	-20	/	/
N/C(=N\OC(=O)Oc1ccccc1)c1cccc([N+](=O)[O-])c1	5	0	-1	-3	-23	/	/
Cc1nc2ccc(NC(=O)c3ccc(Cl)c([N+](=O)[O-])c3)cc2s1	1	-1	0	-4	-12	/	/
CC(C)N1C(=O)/C(=C\c2nc3ccccc3c(=O)n2-c2ccccc2)c2ccccc21	-14	-3	41*	1	2	1	2
Cc1cccc(CC(Cc2nc3ccccc3[nH]2)c2nc3ccccc3[nH]2)c1 (stereo not drawn)	-11	-2	9	/	3	15*	29*
COCCN1C=C(C(=O)OC)C(c2ccc(Cl)cc2)C(C(=O)OC)=C1	/	9	/	-8	-10	/	/
Cc1cc(Cl)ccc1C(=O)C1CCCN(C(=O)c2ccc3ncccc3c2)C1 (stereo not drawn)	/	0	/	2	-6	/	/
CC(=O)N=c1c(C#N)cc2c(=O)n3ccccc3nc2n1Cc1ccccc1	-1	2	2	-8	-7	/	/
Cc1ccc(/C=N/NC(=O)c2ccc(C(=O)N/N=C/c3ccc(C)s3)o2)s1	6	1	30*	/	-27	2	14*
CCN(CC)c1ccc(/C=C/c2nc3ccccc3s2)cc1	26	3	17*	/	6	5	6
C/C(=N\NC(=O)c1ccc([N+](=O)[O-])cc1)c1cc2ccccc2oc1=O	10	-2	-3	1	-4	/	/
COc1cccc(/C=N/NC(=O)CCc2c(C)n[nH]c2C)c1	3	1	14*	/	-20	-1	-2
Cn1c(CN2CCCC2)nc2cc(NC(=O)COc3ccccc3)ccc21	-3	2	1	/	-27	/	/
COC(=O)Cc1c(C)c2cc(Cl)c(OC(=O)c3ccco3)cc2oc1=O	13	9	13*	-16	-36	1	3
O=C(Oc1ccc(F)cc1C(=O)/C=C/c1cccs1)c1cccc([N+](=O)[O-])c1	11	-1	39*	/	23	2	3
CC(NC(=O)/C(C#N)=C1\N=C(NC(=O)c2cccs2)c2ccccc21)c1ccccc1 (stereo not drawn)	7	-1	-1	-7	-11	/	/
SMILES	GALR2 antag	S1P4 ag	GALR2 agonist	S1P3 antag	S1P4 antagonist	GALR2 agon conf	BLA activ ctr
CCOC(=O)/C(=N/Nc1ccccc1)c1csc(Nc2ccccc2)n1	-11	2	56*	/	2	-1	-2
O=C(COC(=O)c1cc(Cl)ccc1Cl)NCCN1C(=O)CSC1=O	19	1	12*	-2	-7	-1	-3
Cc1ccc(-n2nc(C(=O)NCc3ccc(C)o3)c3c4ccccc4n(C)c3c2=O)cc1	-17	3	14*	/	20	0	-2
CN1C(=O)/C(=C/c2ccccc2OCc2cccc(F)c2)NC1=S	-7	1	146*	/	-2	0	-3
O=C(NCc1cccnc1)/C(=C/c1ccc(-c2cccc(C(F)(F)F)c2)o1)NC(=O)c1ccccc1	9	2	-2	/	-2	/	/
COc1ccc(C(=O)N2CCC(O)(c3ccc(F)cc3)CC2)cc1OC	-6	0	98*	/	1	0	-3
COc1ccc(CN2CC(=O)N(c3ccc(C)c(C)c3)C2=S)cc1OC	/	1	/	-7	1	/	/
CC(C)NC(=S)NNC(=O)C12CC3CC(CC(C3)C1)C2	3	-6	12*	/	-6	-1	-2
COc1ccc(OC)c(CN2CCCC(C(=O)N3CCCCC3)C2)c1 (stereo not drawn)	3	0	72*	14	-3	0	-2
CCOC(=O)c1[nH]c(C)c(C(=O)Nc2ccc(C)c(F)c2)c1C	3	2	44*	1	-18	0	-2
Cc1ccc(-n2c(SCC(=O)NCCN3C(=O)CSC3=O)nnc2-c2ccccc2F)cc1	-9	0	0	-4	-13	/	/
O=C(c1ccccn1)N1CCN(S(=O)(=O)c2ccccc2)CC1	/	1	/	-6	2	/	/
CC1(C)CC(=O)/C(=C(\O)CCCN2C(=O)c3ccccc3C2=O)C(=NCCO)C1	/	1	/	11	10	/	/
Cc1ccc(S(=O)(=O)NC(=O)NCc2ccc3c(c2)OCO3)cc1	-2	-2	152*	/	-5	0	-2
O=C(NCc1ccco1)c1cccc(NC(=O)c2ccccc2)c1	18	2	-2	40	7	/	/
C/C(=N\N1CCN(Cc2ccccc2Cl)CC1)c1ccc(F)cc1	/	1	/	-12	-8	/	/
CC1(C)Cc2c(c(-c3ccco3)nc3sc4c(NCCO)ncnc4c23)CO1	/	0	/	-22	-16	/	/
CCOC(=S)SCC(=O)Nc1nc(-c2ccc(Br)cc2)cs1	8	0	16*	-17	19	5	-4
Cc1ccc(NC(=O)c2cc(-c3ccccc3)nn2-c2ccccc2)cc1	8	8	-1	4	-17	/	/
O=C(Nc1ccc(Br)cc1)c1ccc(N2C(=O)C3CC=C(Cl)CC3C2=O)cc1 (stereo not drawn)	9	2	12*	/	-16	0	-4
C(=N\Nc1nc2ccccc2[nH]1)/c1ccncc1	/	1	/	-13	-4	/	/
Cc1cccc(NC2SC(=O)NC2=O)c1 (stereo not drawn)	/	1	/	0	-20	/	/
N#Cc1c(N)c(C#N)c(-c2ccc3c(c2)OCO3)c2c1CCCC2	/	/	/	-37	/	/	/
